# Source: ChEMBL document CHEMBL3988442, “University of Dundee, Small-Polar-MMV Screening Library” (2021)
# For some assays here: Entries with a potency or affinity are not part of this list.
# Legend:
# Design in all cases: scale not given: direction of the effect not stated beside the values
# [1] = molecular target: Protein translocase subunit SecA (Escherichia coli (strain K12)) (UniProt P10408); test: Assay to Identify E. coli SecA ATPase Inhibitors; assay type: functional; conditions: 30 µM
# Sequence of Protein translocase subunit SecA (Escherichia coli (strain K12)) (P10408 whole entry): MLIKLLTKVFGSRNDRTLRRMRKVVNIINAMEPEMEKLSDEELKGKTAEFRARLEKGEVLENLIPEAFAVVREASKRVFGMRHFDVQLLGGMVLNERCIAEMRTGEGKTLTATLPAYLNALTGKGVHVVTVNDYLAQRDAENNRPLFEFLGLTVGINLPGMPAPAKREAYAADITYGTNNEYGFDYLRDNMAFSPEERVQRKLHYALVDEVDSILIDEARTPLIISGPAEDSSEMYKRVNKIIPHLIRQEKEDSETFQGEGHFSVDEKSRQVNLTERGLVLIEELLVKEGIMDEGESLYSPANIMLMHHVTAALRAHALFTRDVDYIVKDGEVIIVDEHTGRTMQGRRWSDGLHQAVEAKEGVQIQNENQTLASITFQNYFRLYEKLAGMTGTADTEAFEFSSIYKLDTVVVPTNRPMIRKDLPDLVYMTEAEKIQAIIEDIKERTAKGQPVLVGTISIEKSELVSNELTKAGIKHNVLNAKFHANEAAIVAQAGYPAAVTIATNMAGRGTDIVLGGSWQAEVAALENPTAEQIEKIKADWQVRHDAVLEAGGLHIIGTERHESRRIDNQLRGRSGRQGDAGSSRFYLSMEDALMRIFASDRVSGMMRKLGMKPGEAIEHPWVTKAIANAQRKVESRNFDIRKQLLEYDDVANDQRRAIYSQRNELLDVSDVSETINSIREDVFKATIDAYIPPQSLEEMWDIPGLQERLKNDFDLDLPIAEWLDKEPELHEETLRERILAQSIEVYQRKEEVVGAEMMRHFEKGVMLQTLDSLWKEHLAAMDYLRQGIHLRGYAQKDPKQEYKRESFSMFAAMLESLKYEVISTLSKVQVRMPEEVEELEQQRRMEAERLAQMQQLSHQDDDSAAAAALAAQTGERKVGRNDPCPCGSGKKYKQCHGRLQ
# [2] = molecular target: T1, Ubiquitin-activating enzyme e1, putative (Leishmania donovani (strain BPK282A1)) (UniProt E9BSI1); test: Leishmania donovani Ubiquitin Activating Enzyme (LdE1); assay type: functional; conditions: 30 µM
# T1 sequence (whole entry): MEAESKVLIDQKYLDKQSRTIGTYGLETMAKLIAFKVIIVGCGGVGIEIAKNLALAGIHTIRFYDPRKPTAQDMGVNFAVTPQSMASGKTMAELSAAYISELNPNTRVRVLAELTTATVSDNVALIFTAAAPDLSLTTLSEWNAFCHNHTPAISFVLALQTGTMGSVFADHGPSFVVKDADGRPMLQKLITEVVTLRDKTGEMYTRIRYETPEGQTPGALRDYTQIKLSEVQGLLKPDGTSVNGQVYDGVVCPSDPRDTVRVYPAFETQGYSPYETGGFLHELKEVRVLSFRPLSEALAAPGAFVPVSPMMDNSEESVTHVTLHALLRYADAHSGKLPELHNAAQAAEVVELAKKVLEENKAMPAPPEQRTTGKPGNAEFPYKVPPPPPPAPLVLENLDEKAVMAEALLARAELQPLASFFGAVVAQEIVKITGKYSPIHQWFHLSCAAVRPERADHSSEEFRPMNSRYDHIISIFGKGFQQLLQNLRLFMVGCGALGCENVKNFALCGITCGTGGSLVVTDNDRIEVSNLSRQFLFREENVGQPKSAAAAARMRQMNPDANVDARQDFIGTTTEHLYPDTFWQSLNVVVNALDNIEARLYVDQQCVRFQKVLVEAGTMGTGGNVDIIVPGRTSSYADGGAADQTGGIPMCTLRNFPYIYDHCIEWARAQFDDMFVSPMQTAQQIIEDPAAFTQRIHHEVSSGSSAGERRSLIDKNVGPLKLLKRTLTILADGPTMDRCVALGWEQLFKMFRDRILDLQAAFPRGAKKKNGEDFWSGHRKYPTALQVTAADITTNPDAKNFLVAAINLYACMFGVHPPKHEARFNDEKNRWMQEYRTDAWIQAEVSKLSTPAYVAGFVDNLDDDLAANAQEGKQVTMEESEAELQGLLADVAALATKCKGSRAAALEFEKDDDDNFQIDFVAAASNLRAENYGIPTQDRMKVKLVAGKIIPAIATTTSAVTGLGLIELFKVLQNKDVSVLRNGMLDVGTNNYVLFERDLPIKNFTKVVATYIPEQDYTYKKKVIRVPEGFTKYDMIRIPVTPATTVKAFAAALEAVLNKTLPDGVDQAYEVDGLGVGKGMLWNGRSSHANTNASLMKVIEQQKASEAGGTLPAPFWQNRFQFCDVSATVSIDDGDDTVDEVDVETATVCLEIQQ
# [3] = molecular target: AMP-activated protein kinase, AMPK (Homo sapiens) (UniProt P54646+O43741+P54619+Q9UGJ0+Q9Y478+Q13131+Q9UGI9); test: AMP-dependent Kinase enzyme assay. An in vitro enzyme assay that detects ADP turnover that is directly proportional to AMPK activity. This uses naive AMPK that is activated during the assay with MK-8722; assay type: functional; conditions: 30 µM
# [4] = molecular target: Sialic acid-binding Ig-like lectin 9 (Homo sapiens) (UniProt Q9Y336); test: Hs-Siglec9 ALPHAscreen SOP 20170721; conditions: 10 µM
# Sequence of Sialic acid-binding Ig-like lectin 9 (Homo sapiens) (Q9Y336 whole entry): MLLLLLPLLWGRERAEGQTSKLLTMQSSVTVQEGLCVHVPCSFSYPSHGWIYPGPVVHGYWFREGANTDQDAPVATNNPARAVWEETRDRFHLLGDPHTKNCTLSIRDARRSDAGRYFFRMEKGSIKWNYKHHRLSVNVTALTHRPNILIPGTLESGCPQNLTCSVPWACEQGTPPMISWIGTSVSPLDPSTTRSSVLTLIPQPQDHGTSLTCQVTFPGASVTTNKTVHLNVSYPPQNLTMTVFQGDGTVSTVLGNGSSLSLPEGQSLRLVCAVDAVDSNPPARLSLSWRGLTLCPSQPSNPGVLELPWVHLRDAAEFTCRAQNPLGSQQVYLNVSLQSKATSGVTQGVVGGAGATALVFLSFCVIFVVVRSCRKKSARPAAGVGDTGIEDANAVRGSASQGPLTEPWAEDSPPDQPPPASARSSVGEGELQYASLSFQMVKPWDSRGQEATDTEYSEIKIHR
# Trypanosoma cruzi = test: Trypanosoma cruzi phosphomannomutase and mannose-1-phosphate guanylyltransferase assay; assay type: functional; conditions: 10 µM
# [5] = molecular target: T2, Arginase-2, mitochondrial (Homo sapiens) (UniProt P78540); test: in vitro enzyme assay to detect the production of urea directly proportional to the activity of Arginase II; assay type: functional; conditions: 33.3 µM; also: in the data most compounds retested in dose-response had high values
# T2 sequence (whole entry): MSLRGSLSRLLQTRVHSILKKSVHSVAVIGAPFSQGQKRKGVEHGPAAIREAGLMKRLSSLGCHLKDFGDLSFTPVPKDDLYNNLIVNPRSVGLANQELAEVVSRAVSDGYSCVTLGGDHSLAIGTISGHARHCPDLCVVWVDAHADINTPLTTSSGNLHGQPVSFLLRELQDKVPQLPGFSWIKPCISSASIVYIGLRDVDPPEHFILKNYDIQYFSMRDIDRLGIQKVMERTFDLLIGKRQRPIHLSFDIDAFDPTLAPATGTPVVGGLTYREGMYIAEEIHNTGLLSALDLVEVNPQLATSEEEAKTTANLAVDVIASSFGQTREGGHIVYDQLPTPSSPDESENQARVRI
# [6] = molecular target: T3, Proteasome subunit beta (Trypanosoma cruzi) (UniProt O96673); test: Trypanosoma cruzi proteasome chymotrypsin-like activity (TcProtChymo) assay.; also: in the data most compounds retested in dose-response had high values; assay type: functional; conditions: 9.37 µM
# T3 sequence (whole entry): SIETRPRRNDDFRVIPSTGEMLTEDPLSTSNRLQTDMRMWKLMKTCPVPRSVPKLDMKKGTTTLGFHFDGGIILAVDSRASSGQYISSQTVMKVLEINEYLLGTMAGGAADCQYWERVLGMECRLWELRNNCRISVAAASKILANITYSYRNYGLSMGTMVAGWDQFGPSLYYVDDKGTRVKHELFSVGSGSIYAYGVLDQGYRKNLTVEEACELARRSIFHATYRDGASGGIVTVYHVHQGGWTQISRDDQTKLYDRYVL
# Homo sapiens = species on record: Homo sapiens; test: To identify inhibition of the IFN signalling (Jak-Stat) pathway via expression of an eGFP reporter gene under the control of an IFN-stimulated response element (ISRE) containing MxA promoter.; assay type: functional; conditions: 30 µM
# [7] = molecular target: T4, Tyrosyl-tRNA synthetase, putative (Trypanosoma cruzi (strain CL Brener)) (UniProt Q4DSP6); test: Trypanosoma cruzi tyrosyl tRNA synthetase (TcYRS) _High Tyrosine SOP; assay type: functional; conditions: 30 µM; also: in the data most compounds retested in dose-response had high values
# T4 sequence (whole entry): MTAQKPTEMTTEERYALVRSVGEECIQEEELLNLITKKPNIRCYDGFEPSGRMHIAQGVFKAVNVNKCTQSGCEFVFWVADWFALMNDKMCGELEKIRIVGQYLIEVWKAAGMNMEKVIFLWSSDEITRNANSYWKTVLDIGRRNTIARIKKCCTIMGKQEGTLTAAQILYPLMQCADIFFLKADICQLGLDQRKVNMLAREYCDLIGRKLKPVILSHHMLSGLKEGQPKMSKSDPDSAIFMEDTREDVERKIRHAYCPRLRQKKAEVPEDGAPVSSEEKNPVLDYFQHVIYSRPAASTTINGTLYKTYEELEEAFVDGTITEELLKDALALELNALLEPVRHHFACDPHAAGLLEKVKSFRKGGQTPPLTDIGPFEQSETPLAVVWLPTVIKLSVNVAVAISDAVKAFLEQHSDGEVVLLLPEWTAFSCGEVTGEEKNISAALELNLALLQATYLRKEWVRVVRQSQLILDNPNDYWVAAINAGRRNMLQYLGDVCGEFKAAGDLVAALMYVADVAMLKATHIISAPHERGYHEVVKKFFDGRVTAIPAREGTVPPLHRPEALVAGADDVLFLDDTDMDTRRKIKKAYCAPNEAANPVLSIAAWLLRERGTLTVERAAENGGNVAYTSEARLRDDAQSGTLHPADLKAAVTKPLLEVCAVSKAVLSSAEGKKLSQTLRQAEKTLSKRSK
# [8] = molecular target: T4, Tyrosyl-tRNA synthetase, putative (Trypanosoma cruzi (strain CL Brener)); test: Trypanosoma cruzi tyrosyl tRNA synthetase (TcYRS) SOP; assay type: functional; conditions: 30 µM
# [9] = molecular target: Chromo domain-containing protein 1 (Saccharomyces cerevisiae (strain ATCC 204508 / S288c) (Baker's yeast)) (UniProt P32657); test: ScCHD-1 Enzyme Inhibition Assay; assay type: functional; conditions: 30 µM; also: in the data most compounds retested in dose-response had high values
# Sequence of Chromo domain-containing protein 1 (Saccharomyces cerevisiae (strain ATCC 204508 / S288c) (Baker's yeast)) (P32657 whole entry, the tested form may be a part): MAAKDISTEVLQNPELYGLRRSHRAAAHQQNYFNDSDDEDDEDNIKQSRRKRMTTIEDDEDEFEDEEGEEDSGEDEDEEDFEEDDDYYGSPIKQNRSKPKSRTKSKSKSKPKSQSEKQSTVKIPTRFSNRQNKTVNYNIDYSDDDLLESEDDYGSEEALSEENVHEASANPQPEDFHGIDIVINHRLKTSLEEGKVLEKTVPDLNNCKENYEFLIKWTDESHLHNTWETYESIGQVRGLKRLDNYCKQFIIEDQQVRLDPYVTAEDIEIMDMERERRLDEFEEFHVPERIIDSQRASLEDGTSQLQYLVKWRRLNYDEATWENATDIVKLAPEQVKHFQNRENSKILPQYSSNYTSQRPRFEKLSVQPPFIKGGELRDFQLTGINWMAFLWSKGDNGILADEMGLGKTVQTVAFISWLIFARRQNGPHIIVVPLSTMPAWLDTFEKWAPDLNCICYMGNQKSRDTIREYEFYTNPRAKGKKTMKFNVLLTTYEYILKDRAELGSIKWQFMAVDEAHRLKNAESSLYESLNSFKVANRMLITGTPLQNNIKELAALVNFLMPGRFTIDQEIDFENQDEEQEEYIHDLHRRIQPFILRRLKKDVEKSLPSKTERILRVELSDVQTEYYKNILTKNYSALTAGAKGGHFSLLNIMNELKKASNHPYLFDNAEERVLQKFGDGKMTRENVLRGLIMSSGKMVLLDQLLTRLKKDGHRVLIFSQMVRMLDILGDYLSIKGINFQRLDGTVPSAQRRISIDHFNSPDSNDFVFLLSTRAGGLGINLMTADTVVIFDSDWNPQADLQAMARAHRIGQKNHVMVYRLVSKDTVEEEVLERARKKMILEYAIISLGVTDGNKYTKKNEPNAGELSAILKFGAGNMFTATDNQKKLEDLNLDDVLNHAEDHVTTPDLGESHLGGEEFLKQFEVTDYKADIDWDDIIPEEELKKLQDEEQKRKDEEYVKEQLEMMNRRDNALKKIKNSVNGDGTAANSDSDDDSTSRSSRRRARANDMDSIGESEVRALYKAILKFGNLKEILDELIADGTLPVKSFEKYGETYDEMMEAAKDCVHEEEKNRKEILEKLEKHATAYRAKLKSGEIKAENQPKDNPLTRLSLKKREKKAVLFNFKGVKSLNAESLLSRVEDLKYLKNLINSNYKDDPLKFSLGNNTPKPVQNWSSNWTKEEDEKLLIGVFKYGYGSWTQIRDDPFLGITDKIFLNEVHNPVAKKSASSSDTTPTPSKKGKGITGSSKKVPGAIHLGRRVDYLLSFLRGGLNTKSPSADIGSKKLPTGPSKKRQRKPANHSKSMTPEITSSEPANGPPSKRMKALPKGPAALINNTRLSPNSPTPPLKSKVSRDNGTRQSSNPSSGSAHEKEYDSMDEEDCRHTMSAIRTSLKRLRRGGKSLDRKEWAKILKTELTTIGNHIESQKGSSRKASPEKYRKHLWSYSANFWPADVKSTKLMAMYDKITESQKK
SMILES,Percent Effect [1],Percent Effect [2],Percent Effect [3],Percent Effect [4],Percent Effect (Trypanosoma cruzi),Percent Effect [5],Percent Effect [6],Percent Effect (Homo sapiens),Percent Effect [7],Percent Effect [8],Percent Effect [9]
CC(C)Oc1cccc(C(=O)C2CCCN(C(=O)c3ccccn3)C2)c1 (configuration not stated),-2.58%,0%,-1.81%,4.35%,-2.12%,-1.91%,14.3%,5%,0.529%,2.44%,-1.58%
Cc1ncc2c(n1)CN(CC(=O)Nc1nncs1)CC2,-1.88%,2.63%,-37.1%,5.79%,3.27%,1.08%,6.01%,-6.49%,5.42%,11.1%,-4.76%
CCc1noc(CN2CCCN(C(N)=O)CC2)n1,-0.23%,0%,5.45%,11.3%,-6.7%,4.94%,5.98%,21.4%,-1.48%,-8.86%,-6.21%
CCn1ncc2c1CCCC2NCc1cc(Cl)c(OC)c(OC)c1 (configuration not stated),-5.26%,12.7%,-8.16%,14.8%,3.31%,3.04%,-0.901%,66.8%,9.36%,21.5%,-6.2%
COCCc1noc(CN2CCc3nn(C(C)C)c(=O)cc3C2)n1,-3.44%,18.4%,-7.36%,-6.23%,-4.58%,0.719%,6.18%,6.48%,5.42%,11.1%,-11.2%
Cc1cc(C)c(CNC(=O)N2CCCC2c2ccccc2)c(=O)[nH]1 (configuration not stated),-1.29%,-77.2%,4.12%,3.59%,3.59%,3.23%,19.4%,-0.586%,3.12%,17.7%,-23.8%
O=C(NCc1ccc(-c2ccn[nH]2)cc1)N1CCC(N2CCCC2)C1 (configuration not stated),-6.43%,2.63%,-5.77%,6.24%,1.59%,-5.4%,4.65%,5.01%,10.3%,18.5%,1.9%
O=S(=O)(C1CC1)N1CC[C@]2(C[C@@H](Oc3ccccn3)CO2)C1,-2.9%,10.4%,2.58%,5.55%,-2.46%,3.23%,7.66%,11.7%,0%,8.97%,-7.95%
Cc1cc2cc(C(=O)N[C@@H]3CC[C@@H](N4CCOCC4)[C@@H]3O)ccc2o1,1.28%,17.6%,5.33%,-5.41%,2.57%,-0.232%,13.4%,29.4%,5.38%,3.9%,-10.2%
O=C(NCc1ccccn1)[C@H]1COC[C@H]2CN(Cc3ccoc3)C[C@H]21,-2.43%,2.7%,6.89%,-1.93%,-6.16%,2.87%,20.3%,-4.49%,5.41%,7.69%,-5.52%
CSc1ncccc1C(=O)N1CCC(c2nc3c(C)cccc3[nH]2)CC1,-5.33%,20.8%,6.84%,10.4%,3.83%,-5.52%,16.1%,3.12%,7.53%,13.6%,-10.4%
COc1ccc(C(=O)N2CCCCC2Cn2cccn2)c(F)c1 (configuration not stated),-1.68%,15.6%,2.24%,6.84%,1.5%,-1.42%,13.7%,-14.3%,6.8%,14.6%,-9.15%
CCO[C@@H]1CO[C@@]2(CCCN(Cc3scnc3C)C2)C1,-2.88%,0%,-3.01%,9.05%,7.14%,-5.19%,9.85%,3.99%,-4.17%,3.7%,-0.793%
CC(=O)N1CCN(c2cc(C3CN(C)CCO3)nc(C)n2)CC1 (configuration not stated),-3.82%,12.2%,9.39%,0.199%,-3.36%,-1.16%,14.8%,12.3%,5.38%,14.3%,-1.64%
Cc1cc(CN2CCc3nn(C)c(=O)cc3C2)on1,-2.46%,12.5%,-228%,-1.88%,-0.0972%,4.86%,6.84%,-5.36%,-3.16%,-7.69%,-2.45%
CC(C)C1CN(C(=O)c2ccc(C(N)=O)cc2)CCS1 (configuration not stated),-4.2%,5.2%,1.75%,3.92%,-6.2%,-4.14%,6.49%,6.03%,2.15%,6.17%,0.585%
CCn1c(CN(C)C)nnc1C1CCN(Cc2cccc(OC)c2)CC1,2.78%,10.4%,-4.93%,7.22%,-3.64%,-12.4%,16%,10.6%,4.3%,11.1%,0.325%
Cc1nn(CC(C)C)c(N(C)C)c1CNCc1cc2ccccc2[nH]1,-3.68%,10.8%,-5.31%,5.12%,-2.17%,-3.21%,5.77%,2.34%,13.3%,16.1%,-8.01%
COc1cccc(COCC(O)CN2CC(n3cccn3)C2)c1 (configuration not stated),0.892%,21.1%,5.98%,1.34%,6.58%,-0.383%,10.4%,-16.2%,7.35%,19.5%,-12.6%
Cc1oc(C)c(C(=O)NCc2ccccn2)c1C,-0.692%,10.5%,-8.31%,2.54%,-12.8%,7.28%,15.7%,14%,1.47%,7.32%,-5.27%
COc1ncccc1C(=O)N1CCCC(c2cc(C)[nH]n2)C1 (configuration not stated),-4.92%,0%,-0.772%,-1.9%,-0.66%,-0.802%,1.8%,10.4%,1.48%,-6.17%,1.58%
OCCn1cc(CN2CCN(CCOCC(F)(F)F)CC2)cn1,2.27%,13.5%,-3.44%,-6.72%,-8.63%,-3.14%,13.6%,6.37%,4.95%,3.66%,-2.78%
